In ChEMBL document CHEMBL3988442, “University of Dundee, Small-Polar-MMV Screening Library” (2021) one finds Percent Effect data, which are given here for ten compounds.

Each structure is given as a SMILES string. For some assays here: Results with a measured potency or affinity are listed apart.

What all share (parameters): scale not given: direction of the effect not stated beside the values
The target in test [1] is Protein translocase subunit SecA (Escherichia coli (strain K12)) (UniProt P10408). Put plainly: Assay to Identify E. coli SecA ATPase Inhibitors. Format: functional. Particulars: 30 µM.
Protein translocase subunit SecA (Escherichia coli (strain K12)), sequence (P10408 whole entry): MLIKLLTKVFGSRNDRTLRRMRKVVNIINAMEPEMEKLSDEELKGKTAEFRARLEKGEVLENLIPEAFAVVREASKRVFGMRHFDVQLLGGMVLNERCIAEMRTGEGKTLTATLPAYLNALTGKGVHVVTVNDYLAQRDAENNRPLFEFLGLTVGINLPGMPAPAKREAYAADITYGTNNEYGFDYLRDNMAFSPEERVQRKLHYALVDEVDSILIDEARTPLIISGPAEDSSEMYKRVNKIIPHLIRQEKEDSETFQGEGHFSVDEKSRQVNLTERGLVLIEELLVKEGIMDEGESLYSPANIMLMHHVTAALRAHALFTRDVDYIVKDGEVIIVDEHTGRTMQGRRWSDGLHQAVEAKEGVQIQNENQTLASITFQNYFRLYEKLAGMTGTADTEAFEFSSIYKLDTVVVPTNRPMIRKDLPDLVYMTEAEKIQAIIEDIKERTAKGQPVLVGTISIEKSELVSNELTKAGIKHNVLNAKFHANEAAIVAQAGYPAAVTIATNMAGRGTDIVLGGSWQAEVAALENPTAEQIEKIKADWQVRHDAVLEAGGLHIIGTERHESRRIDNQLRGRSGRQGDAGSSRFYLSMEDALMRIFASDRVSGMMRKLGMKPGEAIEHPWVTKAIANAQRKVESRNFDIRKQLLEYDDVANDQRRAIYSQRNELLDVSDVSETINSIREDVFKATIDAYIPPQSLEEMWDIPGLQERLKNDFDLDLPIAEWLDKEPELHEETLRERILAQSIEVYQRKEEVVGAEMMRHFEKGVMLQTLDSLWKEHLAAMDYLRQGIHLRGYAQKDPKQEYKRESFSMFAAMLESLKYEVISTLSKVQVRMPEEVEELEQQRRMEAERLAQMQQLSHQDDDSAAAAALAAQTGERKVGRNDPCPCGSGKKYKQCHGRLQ
The target in test [2] is T1, Ubiquitin-activating enzyme e1, putative (Leishmania donovani (strain BPK282A1)) (UniProt E9BSI1).
T1 sequence (whole entry): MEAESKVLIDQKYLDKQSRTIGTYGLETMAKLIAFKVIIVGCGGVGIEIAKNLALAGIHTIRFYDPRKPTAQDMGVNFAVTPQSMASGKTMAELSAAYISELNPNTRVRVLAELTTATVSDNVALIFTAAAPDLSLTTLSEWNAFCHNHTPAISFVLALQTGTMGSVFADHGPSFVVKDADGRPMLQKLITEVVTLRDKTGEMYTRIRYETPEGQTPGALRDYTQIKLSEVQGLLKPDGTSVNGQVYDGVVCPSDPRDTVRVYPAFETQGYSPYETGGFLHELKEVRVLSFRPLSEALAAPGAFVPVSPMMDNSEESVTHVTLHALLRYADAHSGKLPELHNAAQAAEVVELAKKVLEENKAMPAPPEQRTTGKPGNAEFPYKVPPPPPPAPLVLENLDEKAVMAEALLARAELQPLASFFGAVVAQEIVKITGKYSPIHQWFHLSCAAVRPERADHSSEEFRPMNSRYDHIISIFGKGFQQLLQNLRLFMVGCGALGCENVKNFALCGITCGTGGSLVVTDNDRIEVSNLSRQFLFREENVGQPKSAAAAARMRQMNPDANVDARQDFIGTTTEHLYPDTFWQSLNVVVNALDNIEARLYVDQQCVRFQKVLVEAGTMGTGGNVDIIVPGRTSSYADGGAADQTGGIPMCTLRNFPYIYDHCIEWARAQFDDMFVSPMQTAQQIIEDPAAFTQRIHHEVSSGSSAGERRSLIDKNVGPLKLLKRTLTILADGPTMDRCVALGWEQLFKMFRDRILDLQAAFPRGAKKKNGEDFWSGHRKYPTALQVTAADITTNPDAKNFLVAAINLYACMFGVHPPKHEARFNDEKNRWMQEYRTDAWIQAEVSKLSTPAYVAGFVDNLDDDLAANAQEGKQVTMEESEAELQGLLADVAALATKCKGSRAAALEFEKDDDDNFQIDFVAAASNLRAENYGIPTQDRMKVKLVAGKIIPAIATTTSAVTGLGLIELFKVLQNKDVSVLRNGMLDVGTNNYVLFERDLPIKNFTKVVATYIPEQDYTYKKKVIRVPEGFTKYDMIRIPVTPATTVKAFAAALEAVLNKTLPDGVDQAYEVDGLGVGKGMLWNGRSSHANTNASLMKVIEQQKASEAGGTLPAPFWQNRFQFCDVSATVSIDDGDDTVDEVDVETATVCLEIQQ
The test can be described thus: Leishmania donovani Ubiquitin Activating Enzyme (LdE1). Format: functional. Particulars: 30 µM.

For test [3], the target named is AMP-activated protein kinase, AMPK (Homo sapiens) (UniProt P54646+O43741+P54619+Q9UGJ0+Q9Y478+Q13131+Q9UGI9). Put plainly: AMP-dependent Kinase enzyme assay. An in vitro enzyme assay that detects ADP turnover that is directly proportional to AMPK activity. This uses naive AMPK that is activated during the assay with MK-8722. Format: functional. As to conditions: 30 µM.

In test [4] the target is Sialic acid-binding Ig-like lectin 9 (Homo sapiens) (UniProt Q9Y336). The test can be described thus: Hs-Siglec9 ALPHAscreen SOP 20170721. As to conditions: 10 µM. For orientation: Bead proximity is the source of the signal in Alpha formats.
Sialic acid-binding Ig-like lectin 9 (Homo sapiens), sequence (Q9Y336 whole entry): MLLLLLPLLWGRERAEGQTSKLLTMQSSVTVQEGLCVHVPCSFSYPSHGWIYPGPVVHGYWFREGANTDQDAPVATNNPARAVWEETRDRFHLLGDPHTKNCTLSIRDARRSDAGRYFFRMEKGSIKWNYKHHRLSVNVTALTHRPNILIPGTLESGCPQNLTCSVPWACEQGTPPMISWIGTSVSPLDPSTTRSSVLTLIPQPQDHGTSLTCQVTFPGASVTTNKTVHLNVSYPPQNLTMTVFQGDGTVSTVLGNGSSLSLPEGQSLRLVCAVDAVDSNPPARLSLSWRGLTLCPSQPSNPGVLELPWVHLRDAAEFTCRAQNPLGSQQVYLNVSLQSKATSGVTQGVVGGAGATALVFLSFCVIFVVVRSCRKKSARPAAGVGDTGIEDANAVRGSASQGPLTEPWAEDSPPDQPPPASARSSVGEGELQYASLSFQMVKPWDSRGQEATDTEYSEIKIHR
Another test concerns Trypanosoma cruzi. The test can be described thus: Trypanosoma cruzi phosphomannomutase and mannose-1-phosphate guanylyltransferase assay. The format is functional. Particulars: 10 µM.
The target of test [5] is T2, Arginase-2, mitochondrial (Homo sapiens) (UniProt P78540).
T2 sequence (whole entry): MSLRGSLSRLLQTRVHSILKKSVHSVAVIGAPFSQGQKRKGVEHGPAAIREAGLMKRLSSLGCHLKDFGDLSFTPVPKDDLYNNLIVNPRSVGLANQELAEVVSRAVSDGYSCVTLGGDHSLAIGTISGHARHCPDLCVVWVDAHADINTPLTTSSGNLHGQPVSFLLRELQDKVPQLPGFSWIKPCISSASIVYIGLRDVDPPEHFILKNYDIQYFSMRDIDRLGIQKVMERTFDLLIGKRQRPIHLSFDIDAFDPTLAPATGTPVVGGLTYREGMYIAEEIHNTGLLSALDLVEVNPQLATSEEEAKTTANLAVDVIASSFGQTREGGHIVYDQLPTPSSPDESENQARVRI
Put plainly: in vitro enzyme assay to detect the production of urea directly proportional to the activity of Arginase II. Also: in the data most compounds retested in dose-response had high values. The format is functional. Particulars: 33.3 µM.

For test [6], the target named is T3, Proteasome subunit beta (Trypanosoma cruzi) (UniProt O96673).
T3 sequence (whole entry): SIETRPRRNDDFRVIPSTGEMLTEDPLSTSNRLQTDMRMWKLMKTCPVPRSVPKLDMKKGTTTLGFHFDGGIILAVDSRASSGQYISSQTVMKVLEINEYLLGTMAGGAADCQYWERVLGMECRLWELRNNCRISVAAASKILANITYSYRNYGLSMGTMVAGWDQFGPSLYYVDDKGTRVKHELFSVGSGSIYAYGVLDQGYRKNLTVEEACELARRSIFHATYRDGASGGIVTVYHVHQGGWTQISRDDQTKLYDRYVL
Put plainly: Trypanosoma cruzi proteasome chymotrypsin-like activity (TcProtChymo) assay. Also: in the data most compounds retested in dose-response had high values. The format is functional. Particulars: 9.37 µM.

The species named for another test is Homo sapiens. The test can be described thus: To identify inhibition of the IFN signalling (Jak-Stat) pathway via expression of an eGFP reporter gene under the control of an IFN-stimulated response element (ISRE) containing MxA promoter. Format: functional. Particulars: 30 µM. A general note: A reporter such as luciferase makes a cellular process visible.
Test [7] has as its target T4, Tyrosyl-tRNA synthetase, putative (Trypanosoma cruzi (strain CL Brener)) (UniProt Q4DSP6).
T4 sequence (whole entry): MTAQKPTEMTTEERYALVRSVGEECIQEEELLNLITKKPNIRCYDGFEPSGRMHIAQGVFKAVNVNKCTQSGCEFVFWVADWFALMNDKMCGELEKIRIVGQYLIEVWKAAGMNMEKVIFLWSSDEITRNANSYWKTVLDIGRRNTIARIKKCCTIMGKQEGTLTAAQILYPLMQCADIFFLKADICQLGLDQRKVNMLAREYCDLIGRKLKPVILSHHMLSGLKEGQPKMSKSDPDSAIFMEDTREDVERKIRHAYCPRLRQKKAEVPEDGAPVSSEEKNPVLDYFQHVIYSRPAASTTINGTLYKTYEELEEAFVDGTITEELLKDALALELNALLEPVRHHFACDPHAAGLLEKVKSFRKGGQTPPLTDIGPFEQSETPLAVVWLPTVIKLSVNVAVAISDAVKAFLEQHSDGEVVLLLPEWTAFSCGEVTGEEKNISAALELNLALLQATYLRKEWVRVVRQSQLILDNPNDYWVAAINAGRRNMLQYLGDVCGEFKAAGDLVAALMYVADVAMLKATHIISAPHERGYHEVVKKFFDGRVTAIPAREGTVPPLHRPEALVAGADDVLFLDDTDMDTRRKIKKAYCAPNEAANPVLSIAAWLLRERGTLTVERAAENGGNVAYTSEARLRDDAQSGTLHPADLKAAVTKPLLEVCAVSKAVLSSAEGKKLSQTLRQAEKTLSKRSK
The test can be described thus: Trypanosoma cruzi tyrosyl tRNA synthetase (TcYRS) _High Tyrosine SOP. Also: in the data most compounds retested in dose-response had high values. The format is functional. Particulars: 30 µM.

Test [8] concerns the target T4, Tyrosyl-tRNA synthetase, putative (Trypanosoma cruzi (strain CL Brener)). Put plainly: Trypanosoma cruzi tyrosyl tRNA synthetase (TcYRS) SOP. Format: functional. Particulars: 30 µM.
The target in test [9] is Chromo domain-containing protein 1 (Saccharomyces cerevisiae (strain ATCC 204508 / S288c) (Baker's yeast)) (UniProt P32657). The test can be described thus: ScCHD-1 Enzyme Inhibition Assay. Also: in the data most compounds retested in dose-response had high values. Format: functional. Particulars: 30 µM.
Chromo domain-containing protein 1 (Saccharomyces cerevisiae (strain ATCC 204508 / S288c) (Baker's yeast)), sequence (P32657 whole entry, the tested form may be a part): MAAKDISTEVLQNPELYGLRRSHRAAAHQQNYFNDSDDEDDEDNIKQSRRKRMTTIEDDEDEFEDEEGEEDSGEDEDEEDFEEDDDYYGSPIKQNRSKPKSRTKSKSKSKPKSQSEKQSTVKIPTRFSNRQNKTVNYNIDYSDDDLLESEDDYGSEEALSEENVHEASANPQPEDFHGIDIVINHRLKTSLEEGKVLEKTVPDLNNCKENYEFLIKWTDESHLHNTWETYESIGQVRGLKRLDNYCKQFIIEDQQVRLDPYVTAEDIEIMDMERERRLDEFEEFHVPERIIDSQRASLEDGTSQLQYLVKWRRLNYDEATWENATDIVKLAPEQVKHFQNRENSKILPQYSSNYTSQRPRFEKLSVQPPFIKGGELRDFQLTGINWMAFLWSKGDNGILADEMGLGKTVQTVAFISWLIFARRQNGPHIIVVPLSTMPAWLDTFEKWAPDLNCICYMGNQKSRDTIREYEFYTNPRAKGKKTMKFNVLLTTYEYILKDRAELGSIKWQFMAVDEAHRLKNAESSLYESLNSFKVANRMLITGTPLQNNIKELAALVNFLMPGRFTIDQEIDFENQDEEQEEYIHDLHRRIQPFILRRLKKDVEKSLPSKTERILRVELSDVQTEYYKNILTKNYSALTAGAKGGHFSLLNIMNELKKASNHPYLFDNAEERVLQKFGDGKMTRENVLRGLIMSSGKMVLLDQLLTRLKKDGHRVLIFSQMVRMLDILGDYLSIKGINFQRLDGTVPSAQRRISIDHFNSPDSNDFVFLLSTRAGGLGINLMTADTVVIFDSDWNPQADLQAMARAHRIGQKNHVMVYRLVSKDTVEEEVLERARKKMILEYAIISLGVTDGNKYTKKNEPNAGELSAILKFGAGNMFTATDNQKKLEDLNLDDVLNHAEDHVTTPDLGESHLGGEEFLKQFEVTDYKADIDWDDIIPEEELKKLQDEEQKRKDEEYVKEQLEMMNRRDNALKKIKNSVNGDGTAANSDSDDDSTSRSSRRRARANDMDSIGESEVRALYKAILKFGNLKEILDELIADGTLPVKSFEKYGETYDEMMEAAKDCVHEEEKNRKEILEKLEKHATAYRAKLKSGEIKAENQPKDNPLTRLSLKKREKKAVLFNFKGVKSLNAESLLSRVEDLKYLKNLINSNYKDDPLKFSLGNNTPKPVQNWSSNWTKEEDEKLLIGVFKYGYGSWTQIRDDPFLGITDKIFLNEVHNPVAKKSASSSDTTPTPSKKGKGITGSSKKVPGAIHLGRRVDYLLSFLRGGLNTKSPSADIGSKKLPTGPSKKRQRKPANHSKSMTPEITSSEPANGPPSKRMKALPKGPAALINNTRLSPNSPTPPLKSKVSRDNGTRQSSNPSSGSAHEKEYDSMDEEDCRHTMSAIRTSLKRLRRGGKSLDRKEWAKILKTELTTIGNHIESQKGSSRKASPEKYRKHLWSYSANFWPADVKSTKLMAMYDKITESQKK

On to `CN(CCN1CCCCC1)C(=O)c1cc(CN2CCOCC2)on1`, for which the Percent Effect is -2.82% in test [1]; 8.22% in test [2]; -18.2% in test [3]; -4.57% in [4]; 2.74% with Trypanosoma cruzi; 1.82% in [5]. The Percent Effect in [6] was 21.8%; in the test listed under Homo sapiens, -8.25%; in test [7], 7.53%; in test [8] it was 20%; in [9], -3.28%.
Regarding `CC(C)c1ccc(C(C)NC(=O)N2CCC(n3cncn3)CC2)cc1` (stereo not given), the Percent Effect was -4.08% in [1]; 10.1% in [2]; -2.45% in [3]; 13.7% in test [4]; -3.87% with Trypanosoma cruzi; 0% in [5]. In addition, the Percent Effect in [6] is 5.49%; in the test listed under Homo sapiens, 13.3%; in test [7], 3.45%; in test [8] it was 8.86%; in [9] it was -3.06%.
With `CCc1nc(C)c([C@H]2CN(C)C[C@@H]2C(=O)Nc2ccc(OC)cc2)[nH]1`, the Percent Effect is -5.53% in test [1]; 5.41% in test [2]; -1.46% in [3]; 2.65% in [4]; 1.16% in the test with Trypanosoma cruzi; -2.86% in test [5]. Further, the Percent Effect was 8.28% in [6]; 1.5% in the test filed under Homo sapiens; 8.99% in test [7]; 12.2% in [8]; -4.67% in test [9].
In the case of `COC(=O)C(c1cc(F)ccc1F)N(C)C(=O)c1csnn1` (stereo not given), the Percent Effect in test [1] was 1.09%; in test [2], 16.5%; in test [3], 3.37%; in [4], -5.43%; in the test on Trypanosoma cruzi, -5.64%; in test [5], -1.5%. The Percent Effect is 14.4% in test [6]; 21.4% in the test listed under Homo sapiens; 6.25% in test [7]; 12.7% in test [8]; -27.1% in test [9].
Regarding `CC(C)NC(=O)[C@@H]1CCO[C@@H]2CCN(c3ncccn3)C[C@H]21`, the Percent Effect was -6.07% in [1]; 16% in [2]; -1.13% in test [3]; 0.524% in test [4]; 0.579% with Trypanosoma cruzi; -45% in test [5]. Moreover, the Percent Effect is 4.1% in test [6]; -11% in the test listed under Homo sapiens; 8.33% in test [7]; 10% in [8]; -7.2% in test [9].
Take `Cc1ccc(C)c(OC2CCN(C(=O)c3ccc(C)[nH]c3=O)CC2)c1`: the Percent Effect in test [1] is -3.58%; in test [2], 15.8%; in [3], -5.18%; in test [4] it was 6.14%; in the test on Trypanosoma cruzi, 8.84%; in test [5], 1.53%. The Percent Effect is 10.9% in test [6]; 11.6% in the test listed under Homo sapiens; 5.39% in test [7]; 12.2% in test [8]; -11.4% in test [9].
In the case of `COCCOCC(=O)Nc1ccc(C)cc1F`, the Percent Effect in test [1] was -1.36%; in [2], 2.63%; in [3] it was 5.59%; in test [4], -0.498%; in the test with Trypanosoma cruzi it was 3.21%; in test [5] it was 0%. In addition, the Percent Effect in test [6] is 9.11%; in the test listed under Homo sapiens, -16.7%; in test [7] it was 2.13%; in test [8], 2.6%; in test [9], 2.83%.
As for `CCOCc1ncn2c1CN(C(=O)Nc1cccc(C)c1)CC2`, the Percent Effect was -0.857% in [1]; -173% in test [2]; 3.58% in [3]; 1.03% in test [4]; -2.54% in the test with Trypanosoma cruzi; 0.417% in test [5]. The Percent Effect in [6] stood at 9.21%; in the test listed under Homo sapiens it was 2.31%; in test [7], 12.9%; in test [8] it was 13.4%; in test [9], 1.64%.
`CNC(=O)NC(=O)CN1CCC(c2c[nH]c3ccc(OC)cc23)CC1`: the Percent Effect was -5.27% in [1]; 10.7% in [2]; -5.74% in [3]; 22.2% in test [4]; 0.292% in the test with Trypanosoma cruzi; 4.69% in [5]. In addition, the Percent Effect in test [6] was 12.4%; in the test listed under Homo sapiens, 7.02%; in test [7] it was 9.29%; in [8], 18.5%; in [9], -8.18%.
For the compound `CCN1CC2(CC1=O)CN(Cc1cnn(C)c1)CCN(C(C)=O)C2` (stereo not given), the Percent Effect in test [1] was -7.25%; in [2], 8.11%; in test [3], 4.66%; in test [4], -2.12%; in the test on Trypanosoma cruzi it was -2.34%; in [5] it was -3.33%. For the same compound, the Percent Effect in [6] was 10.4%; in the test listed under Homo sapiens, -2.64%; in test [7] it was 5.94%; in test [8], 8.54%; in [9], 2.03%.
